# According to PubChem BioAssay (EPA / NIEHS):
# Inconclusive results are not listed. Active and inactive are the calls of the source. The calls were made as follows: active = hit-call score of the fitted dose curve at least 0.9, where 1 is the maximum; inconclusive = response in the unintended direction; inactive = score below 0.9.
# Key:
# [1] = molecular target: Muscarinic acetylcholine receptor M1 (Homo sapiens) (UniProt P11229); test: NVS_GPCR_hM1: NovaScreen (NVS) G Protein-Coupled Receptor Assay for human Muscarinic, M1 Receptor (AID 2283270)
# Muscarinic acetylcholine receptor M1 (Homo sapiens), sequence (P11229 whole entry, looked up): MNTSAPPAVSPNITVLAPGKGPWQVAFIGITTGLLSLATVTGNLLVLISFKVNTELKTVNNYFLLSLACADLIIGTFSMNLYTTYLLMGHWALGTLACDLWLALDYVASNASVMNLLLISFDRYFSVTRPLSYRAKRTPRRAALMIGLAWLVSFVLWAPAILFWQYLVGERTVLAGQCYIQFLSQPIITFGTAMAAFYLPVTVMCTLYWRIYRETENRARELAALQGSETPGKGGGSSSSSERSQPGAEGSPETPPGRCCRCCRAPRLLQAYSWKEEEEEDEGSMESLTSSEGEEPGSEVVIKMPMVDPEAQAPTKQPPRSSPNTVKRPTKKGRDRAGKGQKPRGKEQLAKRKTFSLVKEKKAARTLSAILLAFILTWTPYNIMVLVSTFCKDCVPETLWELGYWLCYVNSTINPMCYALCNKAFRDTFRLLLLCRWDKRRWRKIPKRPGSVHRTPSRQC
# Procedure, shortened: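 Cell-free radioligand displacement using membrane protein extracted from CHO cells, read by filter-based scintillation counting 1 h after dosing. Loss of bound signal fitted versus DMSO; primary screen single concentration 25 uM in duplicate, actives followed by concentration series.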
# [2] = molecular target: human Muscarinic, M4 Receptor, CHRM4 (gene 1132) (UniProt P08173); test: NVS_GPCR_hM4: NovaScreen (NVS) G Protein-Coupled Receptor Assay for human Muscarinic, M4 Receptor (AID 2283274)
# human Muscarinic, M4 Receptor, CHRM4 (gene 1132), sequence (P08173 whole entry, looked up): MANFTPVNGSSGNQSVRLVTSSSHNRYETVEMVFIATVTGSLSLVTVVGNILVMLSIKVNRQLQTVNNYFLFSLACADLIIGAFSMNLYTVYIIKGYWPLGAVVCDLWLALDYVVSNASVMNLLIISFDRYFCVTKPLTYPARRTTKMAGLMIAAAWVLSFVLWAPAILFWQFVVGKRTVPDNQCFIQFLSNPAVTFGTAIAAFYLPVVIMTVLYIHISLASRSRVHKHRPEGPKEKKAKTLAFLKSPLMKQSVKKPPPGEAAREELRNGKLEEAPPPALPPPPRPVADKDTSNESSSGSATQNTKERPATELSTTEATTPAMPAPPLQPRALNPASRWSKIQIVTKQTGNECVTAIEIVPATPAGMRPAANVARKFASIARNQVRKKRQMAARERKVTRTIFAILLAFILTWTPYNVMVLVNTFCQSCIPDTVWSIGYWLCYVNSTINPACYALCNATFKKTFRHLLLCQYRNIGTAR
# Procedure, shortened: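 Cell-free radioligand displacement using CHO-derived human M4 receptor protein, 1 h after dosing; bound radioactivity by filtration and scintillation counting. Primary screen single 25 uM duplicate, actives followed in concentration series.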
# [3] = molecular target: rat Serotonin, 5-Hydroxytryptamine Receptor 1 (5HT1), Non-Selective Binding, Htr1a (gene 24473) (UniProt P19327); test: NVS_GPCR_r5HT1_NonSelective: NovaScreen (NVS) G Protein-Coupled Receptor Assay for rat Serotonin, 5-Hydroxytryptamine Receptor 1 (5HT1), Non-Selective Binding (AID 2283286)
# Procedure, shortened: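 Rat cortical membranes, radioligand displacement, 1 h incubation, read by filter scintillation. Primary screen in duplicate at 25 uM. Hits (e.g. ≥30% inhibition) went to concentration-response up to 50 uM, fitted as loss of binding versus DMSO.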
# [4] = test system: rabbit Platelet Activating Factor Receptor (PAF), gene 100354046; test: NVS_GPCR_rabPAF: NovaScreen (NVS) G Protein-Coupled Receptor Assay for rabbit Platelet Activating Factor Receptor (PAF) (AID 2283287)
# Procedure, shortened: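 Rabbit platelet membrane preparation; radioligand displacement read by filter-based scintillation counting 1 h after dosing, loss of signal versus DMSO. Primary screen in duplicate at 25 uM, actives followed up in concentration series.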
# [5] = test system: 5-hydroxytryptamine receptor 2C (pig); test: NVS_GPCR_p5HT2C: NovaScreen (NVS) G Protein-Coupled Receptor Assay for pig Serotonin, 5-Hydroxytryptamine Receptor 2C (5HT2C) (AID 2283288)
# Procedure, shortened: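 Pig choroid plexus membranes; radioligand competitive binding, filter-based scintillation counting, read 1 h after dosing. Primary screen in duplicate at 25 uM; actives then run as concentration series; loss of signal versus DMSO baseline.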
# [6] = molecular target: rat Adrenergic, Alpha 1, Non-selective Receptor (Adra1), Adra1a (gene 29412) (UniProt P43140); test: NVS_GPCR_rAdra1_NonSelective: NovaScreen (NVS) G Protein-Coupled Receptor Assay for rat Adrenergic, Alpha 1, Non-selective Receptor (Adra1) (AID 2283289)
# rat Adrenergic, Alpha 1, Non-selective Receptor (Adra1), Adra1a (gene 29412), sequence (P43140 whole entry, looked up): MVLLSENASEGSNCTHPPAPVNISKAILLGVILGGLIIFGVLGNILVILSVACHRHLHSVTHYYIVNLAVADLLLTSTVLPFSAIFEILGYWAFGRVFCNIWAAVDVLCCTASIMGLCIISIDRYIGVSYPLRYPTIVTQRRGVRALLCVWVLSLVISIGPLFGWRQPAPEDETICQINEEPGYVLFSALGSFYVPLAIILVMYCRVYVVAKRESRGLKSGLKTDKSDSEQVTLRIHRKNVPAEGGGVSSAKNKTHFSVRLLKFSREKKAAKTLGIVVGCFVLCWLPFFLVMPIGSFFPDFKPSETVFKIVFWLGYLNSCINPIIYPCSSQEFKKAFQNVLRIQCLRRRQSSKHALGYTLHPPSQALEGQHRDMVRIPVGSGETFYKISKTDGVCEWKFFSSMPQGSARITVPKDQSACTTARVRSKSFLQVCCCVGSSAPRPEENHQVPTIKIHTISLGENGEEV
# Procedure, shortened: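 Rat forebrain membranes; radioligand displacement read by filter-based scintillation counting 1 h after dosing. Primary screen in duplicate at 25 uM; hits (e.g. ≥30% inhibition) rerun as concentration–response to 50 uM max. Fitted versus DMSO.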
# [7] = molecular target: human Opioid Receptor Mu (Opiate Mu), OPRM1 (gene 4988) (UniProt P35372); test: NVS_GPCR_hOpiate_mu: NovaScreen (NVS) G Protein-Coupled Receptor Assay for human Opioid Receptor Mu (Opiate Mu) (AID 2283290);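 also: hits lower bound tracer signal versus DMSO meaning displacement of the ligand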
# human Opioid Receptor Mu (Opiate Mu), OPRM1 (gene 4988), sequence (P35372 whole entry, looked up): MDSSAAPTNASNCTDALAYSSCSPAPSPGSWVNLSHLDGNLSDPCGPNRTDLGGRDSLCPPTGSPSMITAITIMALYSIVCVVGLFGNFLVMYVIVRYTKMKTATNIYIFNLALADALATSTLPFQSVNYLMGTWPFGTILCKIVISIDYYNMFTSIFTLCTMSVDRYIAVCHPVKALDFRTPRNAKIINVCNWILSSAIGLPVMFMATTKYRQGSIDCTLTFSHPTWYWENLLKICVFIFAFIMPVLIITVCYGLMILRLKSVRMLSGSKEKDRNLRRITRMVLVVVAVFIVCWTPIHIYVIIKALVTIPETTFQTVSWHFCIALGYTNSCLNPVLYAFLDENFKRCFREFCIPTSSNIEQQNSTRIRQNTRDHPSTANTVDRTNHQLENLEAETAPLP
# Procedure, shortened: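 Primary screen in duplicate at 25 uM, with actives followed in concentration series. CHO-derived receptor membranes, cell-free; bound radioligand read by scintillation counting after filtration at 2.5 h, decrease scored against DMSO.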
# [8] = molecular target: guinea pig Bradykinin Receptor B2 (BK2), BDKRB2 (gene 100135486) (UniProt O70526); test: NVS_GPCR_gBK2: NovaScreen (NVS) G Protein-Coupled Receptor Assay for guinea pig Bradykinin Receptor B2 (BK2) (AID 2283292)
# guinea pig Bradykinin Receptor B2 (BK2), BDKRB2 (gene 100135486), sequence (O70526 whole entry, looked up): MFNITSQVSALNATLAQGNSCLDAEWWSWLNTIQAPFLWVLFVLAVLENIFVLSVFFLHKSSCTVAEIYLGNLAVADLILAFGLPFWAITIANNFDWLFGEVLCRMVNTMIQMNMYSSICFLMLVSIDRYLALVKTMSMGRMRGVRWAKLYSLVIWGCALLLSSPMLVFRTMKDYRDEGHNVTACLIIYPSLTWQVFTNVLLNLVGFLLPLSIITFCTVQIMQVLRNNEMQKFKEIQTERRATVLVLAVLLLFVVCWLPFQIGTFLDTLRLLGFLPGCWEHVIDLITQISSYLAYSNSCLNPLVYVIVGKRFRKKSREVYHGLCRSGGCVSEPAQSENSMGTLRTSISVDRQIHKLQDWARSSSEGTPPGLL
# Procedure, shortened: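 Radioligand displacement on guinea pig ileum membranes for 1 h, read by filter-based scintillation counting; loss of signal relative to DMSO. Compounds were screened in duplicate at 25 uM, and those passing the threshold were retested in concentration-response up to 50 uM.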
# [9] = molecular target: Muscarinic acetylcholine receptor M3 (Homo sapiens) (UniProt P20309); test: NVS_GPCR_hM3: NovaScreen (NVS) G Protein-Coupled Receptor Assay for human Muscarinic, M3 Receptor (AID 2283272)
# Muscarinic acetylcholine receptor M3 (Homo sapiens), sequence (P20309 whole entry, looked up): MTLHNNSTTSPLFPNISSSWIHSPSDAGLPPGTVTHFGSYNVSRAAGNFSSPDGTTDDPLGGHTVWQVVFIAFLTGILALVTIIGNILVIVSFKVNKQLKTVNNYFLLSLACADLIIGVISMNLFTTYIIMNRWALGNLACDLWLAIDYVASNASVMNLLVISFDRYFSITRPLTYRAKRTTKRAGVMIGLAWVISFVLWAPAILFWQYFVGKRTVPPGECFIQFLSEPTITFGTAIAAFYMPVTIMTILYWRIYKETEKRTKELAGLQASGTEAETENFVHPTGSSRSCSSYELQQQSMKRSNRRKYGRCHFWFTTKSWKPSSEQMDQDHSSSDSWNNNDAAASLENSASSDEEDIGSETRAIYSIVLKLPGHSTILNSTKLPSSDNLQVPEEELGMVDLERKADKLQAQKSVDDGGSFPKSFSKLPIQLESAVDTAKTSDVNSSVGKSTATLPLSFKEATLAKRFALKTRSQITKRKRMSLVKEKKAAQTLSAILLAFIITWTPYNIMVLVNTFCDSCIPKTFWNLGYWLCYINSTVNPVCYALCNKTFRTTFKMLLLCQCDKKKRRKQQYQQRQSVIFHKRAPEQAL
# Procedure, shortened: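 Radioligand displacement binding on human M3 receptor in CHO-derived membranes, 1 h incubation, filter-based scintillation counting. Primary screen in duplicate at 25 uM; actives followed up in concentration series; loss of signal versus DMSO.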
# [10] = molecular target: Muscarinic acetylcholine receptor M2 (Homo sapiens) (UniProt P08172); test: NVS_GPCR_hM2: NovaScreen (NVS) G Protein-Coupled Receptor Assay for human Muscarinic, M2 Receptor (AID 2283273)
# Muscarinic acetylcholine receptor M2 (Homo sapiens), sequence (P08172 whole entry, looked up): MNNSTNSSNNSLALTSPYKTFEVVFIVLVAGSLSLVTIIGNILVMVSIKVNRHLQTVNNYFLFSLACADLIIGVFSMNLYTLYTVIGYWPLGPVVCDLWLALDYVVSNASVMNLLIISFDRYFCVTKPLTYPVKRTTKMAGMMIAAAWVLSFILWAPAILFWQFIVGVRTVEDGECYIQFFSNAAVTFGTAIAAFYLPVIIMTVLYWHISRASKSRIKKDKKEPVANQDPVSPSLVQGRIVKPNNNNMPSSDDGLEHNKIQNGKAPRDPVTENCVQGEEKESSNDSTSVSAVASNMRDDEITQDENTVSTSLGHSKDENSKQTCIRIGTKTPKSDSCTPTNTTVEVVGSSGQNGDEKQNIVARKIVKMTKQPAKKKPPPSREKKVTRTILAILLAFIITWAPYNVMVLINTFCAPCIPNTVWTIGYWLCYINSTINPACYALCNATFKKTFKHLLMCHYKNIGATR
# Procedure, shortened: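 Cell-free radioligand binding using membranes from CHO cells expressing the receptor; filter-based scintillation counting after 1 hour of compound exposure. Loss of specific binding relative to DMSO baseline; primary screen at 25 uM in duplicate, actives then run in concentration series.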
# [11] = molecular target: human Leukotriene B4 Receptor 1 (LTB4-BLT1), LTB4R (gene 1241) (UniProt Q15722); test: NVS_GPCR_hLTB4_BLT1: NovaScreen (NVS) G Protein-Coupled Receptor Assay for human Leukotriene B4 Receptor 1 (LTB4-BLT1) (AID 2283271)
# human Leukotriene B4 Receptor 1 (LTB4-BLT1), LTB4R (gene 1241), sequence (Q15722 whole entry, looked up): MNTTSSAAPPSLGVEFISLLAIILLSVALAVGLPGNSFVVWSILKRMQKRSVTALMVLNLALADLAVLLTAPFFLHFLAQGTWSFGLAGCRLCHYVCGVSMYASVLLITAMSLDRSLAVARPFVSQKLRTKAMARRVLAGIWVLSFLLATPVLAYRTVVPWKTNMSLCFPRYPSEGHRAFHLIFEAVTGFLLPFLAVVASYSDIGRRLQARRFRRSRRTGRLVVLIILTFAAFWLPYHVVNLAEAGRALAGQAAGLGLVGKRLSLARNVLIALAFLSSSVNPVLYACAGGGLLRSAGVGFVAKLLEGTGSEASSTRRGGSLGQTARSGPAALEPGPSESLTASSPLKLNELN
# Procedure, shortened: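 Radioligand displacement binding on receptor extracted from human neutrophils, cell-free, 1 h after dosing; filter-based scintillation counting. Primary screen in duplicate at 25 uM, actives retested in concentration-response up to 50 uM; loss of signal versus DMSO.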
# [12] = molecular target: human Neuropeptide Receptor Y1 (NPY1), NPY1R (gene 4886) (UniProt P25929); test: NVS_GPCR_hNPY1: NovaScreen (NVS) G Protein-Coupled Receptor Assay for human Neuropeptide Receptor Y1 (NPY1) (AID 2283276)
# Procedure, shortened: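 Cell-free radioligand binding using receptor extracted from SK-N-MC cells, 1 h incubation, filter-based scintillation counting. Primary screen single concentration 25 uM in duplicate; actives followed in concentration series. Loss of bound signal scored versus DMSO.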
# [13] = molecular target: Neuropeptide Y receptor type 2 (Homo sapiens) (UniProt P49146); test: NVS_GPCR_hNPY2: NovaScreen (NVS) G Protein-Coupled Receptor Assay for human Neuropeptide Receptor Y2 (NPY2) (AID 2283277)
# Neuropeptide Y receptor type 2 (Homo sapiens), sequence (P49146 whole entry, looked up): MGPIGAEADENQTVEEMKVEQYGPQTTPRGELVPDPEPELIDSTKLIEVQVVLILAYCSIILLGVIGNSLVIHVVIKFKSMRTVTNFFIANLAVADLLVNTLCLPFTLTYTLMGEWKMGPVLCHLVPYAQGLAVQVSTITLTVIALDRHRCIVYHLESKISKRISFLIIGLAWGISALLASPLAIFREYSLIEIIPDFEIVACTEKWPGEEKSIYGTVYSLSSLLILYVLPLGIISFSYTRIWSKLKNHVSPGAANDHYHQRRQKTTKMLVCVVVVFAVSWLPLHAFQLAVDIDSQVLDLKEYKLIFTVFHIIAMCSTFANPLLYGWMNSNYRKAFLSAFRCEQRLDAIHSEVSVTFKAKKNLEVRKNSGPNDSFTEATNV
# Procedure, shortened: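 Radioligand binding on membranes extracted from SK-N-MC cells, cell-free, read 1 h after dosing by filter-based scintillation counting. Loss of signal vs DMSO. Primary screen in duplicate at 25 uM; actives followed up in concentration-response up to 50 uM.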
# [14] = molecular target: human Orphanin, Opioid Related Nociceptin Receptor 1 (ORL1), OPRL1 (gene 4987) (UniProt P41146); test: NVS_GPCR_hORL1: NovaScreen (NVS) G Protein-Coupled Receptor Assay for human Orphanin, Opioid Related Nociceptin Receptor 1 (ORL1) (AID 2283283)
# Procedure, shortened: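 Filter-based radioligand displacement with receptor extracted from HEK293 cells, read 1 hour after dosing by scintillation counting. Duplicate single-point screen at 25 uM; qualifying chemicals then run in concentration-response to 50 uM, analysed relative to DMSO.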
# [15] = molecular target: mouse Cholecystokinin, CCK1 Receptor (CCKA), Cckar (gene 12425) (UniProt O08786); test: NVS_GPCR_mCCKAPeripheral: NovaScreen (NVS) G Protein-Coupled Receptor Assay for mouse Cholecystokinin, CCK1 Receptor (CCKA) (AID 2283285)
# Procedure, shortened: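 Radioligand competitive displacement on mouse pancreatic membranes, 2 h incubation; filter-based scintillation counting, loss of signal versus DMSO. Single-concentration screen at 25 uM in duplicate, actives retested in concentration-response up to 50 uM.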
# [16] = molecular target: mouse Cholecystokinin, CCK2 Receptor (CCKB), Cckbr (gene 12426) (UniProt P56481); test: NVS_GPCR_mCKKBCentral: NovaScreen (NVS) G Protein-Coupled Receptor Assay for mouse Cholecystokinin, CCK2 Receptor (CCKB) (AID 2283293)
# Procedure, shortened: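 Radioligand displacement binding on mouse forebrain membranes, 2 h exposure, filter-based scintillation counting. Primary screen in duplicate at 25 uM; actives (e.g. ≥30% inhibition) retested in concentration-response up to 50 uM; loss of binding signal relative to DMSO.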
# [17] = molecular target: D(1A) dopamine receptor (Homo sapiens) (UniProt P21728); test: NVS_GPCR_hDRD1: NovaScreen (NVS) G Protein-Coupled Receptor Assay for human Dopamine Receptor D1 (DRD1) (AID 2283269)
# Procedure, shortened: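 Cell-free competition with radioligand, filter-trapped and scintillation-counted 1 h post-dose, using HEK293-derived human D1 preparation. Duplicate single-point testing at 25 uM first, then concentration series for actives; DMSO served as baseline, loss-of-signal scored.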
# [18] = molecular target: human Thromboxane A2 Receptor (TXA2), TBXA2R (gene 6915) (UniProt P21731); test: NVS_GPCR_hTXA2: NovaScreen (NVS) G Protein-Coupled Receptor Assay for human Thromboxane A2 Receptor (TXA2) (AID 2283282);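 also: actives reduce bound radioligand signal relative to DMSO baseline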
# human Thromboxane A2 Receptor (TXA2), TBXA2R (gene 6915), sequence (P21731 whole entry, looked up): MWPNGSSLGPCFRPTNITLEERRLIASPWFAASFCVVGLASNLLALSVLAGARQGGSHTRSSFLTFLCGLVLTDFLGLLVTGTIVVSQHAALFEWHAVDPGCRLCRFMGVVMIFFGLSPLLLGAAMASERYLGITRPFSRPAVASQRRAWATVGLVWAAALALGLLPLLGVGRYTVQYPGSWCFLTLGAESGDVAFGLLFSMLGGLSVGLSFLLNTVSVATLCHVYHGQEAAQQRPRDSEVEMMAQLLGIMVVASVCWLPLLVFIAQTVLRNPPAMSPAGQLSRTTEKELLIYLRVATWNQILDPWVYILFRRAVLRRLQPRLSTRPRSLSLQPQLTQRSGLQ
# Procedure, shortened: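 Biochem binding, human platelets, cell-free; competitive radioligand displacement; 1 h; filter radiodetection. 25 uM duplicate primary, conc. series secondary; DMSO neg. ctrl.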
# [19] = molecular target: human Vasopressin 1A Receptor (V1A), AVPR1A (gene 552) (UniProt P37288); test: NVS_GPCR_hV1A: NovaScreen (NVS) G Protein-Coupled Receptor Assay for human Vasopressin 1A Receptor (V1A) (AID 2283284)
# human Vasopressin 1A Receptor (V1A), AVPR1A (gene 552), sequence (P37288 whole entry, looked up): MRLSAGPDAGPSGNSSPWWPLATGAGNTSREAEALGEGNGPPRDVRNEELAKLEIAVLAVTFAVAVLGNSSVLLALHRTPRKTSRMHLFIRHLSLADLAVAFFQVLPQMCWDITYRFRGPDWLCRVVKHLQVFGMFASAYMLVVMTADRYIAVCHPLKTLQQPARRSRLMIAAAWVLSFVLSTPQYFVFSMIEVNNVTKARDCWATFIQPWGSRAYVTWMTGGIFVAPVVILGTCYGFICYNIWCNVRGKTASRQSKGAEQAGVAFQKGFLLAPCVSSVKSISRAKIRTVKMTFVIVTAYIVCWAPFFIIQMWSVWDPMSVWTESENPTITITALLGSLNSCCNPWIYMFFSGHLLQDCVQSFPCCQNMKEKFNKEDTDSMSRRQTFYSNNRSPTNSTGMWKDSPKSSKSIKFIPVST
# Procedure, shortened: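 Cell-free radioligand displacement on human platelet preparations, 1.5 h incubation, filter-based scintillation counting. Chemicals first tested in duplicate at 25 uM; actives then run in concentration-response up to 50 uM, loss of signal fitted against DMSO.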
structure (smiles),measurement,setting,value
COc1cc(C(=O)NC2CCN(C)CC2)ccc1Nc1ncc2c(n1)N(C1CCCC1)CC(F)(F)C(=O)N2C,AC50,[1],5.54 µM (active)
same,AC50,[2],16.7 µM (active)
same,outcome,[3],inactive
same,AC50,[4],0.76 µM (active)
same,AC50,[5],3.34 µM (active)
same,AC50,[6],3.85 µM (active)
same,AC50,[7],17.4 µM (active)
same,AC50,[8],2.81 µM (active)
Clc1cc(Cl)c2c(c1)N=C1CCCCCN1C2,AC50,[1],2.74 µM (active)
same,AC50,[9],2.09 µM (active)
same,AC50,[10],1.17 µM (active)
same,AC50,[2],1.71 µM (active)
same,AC50,[6],6.44 µM (active)
Cc1oc2c(NC(=O)c3c(Cl)cccc3Cl)cccc2c1C(C)(C)O,AC50,[11],11.7 µM (active)
same,AC50,[4],5.98 µM (active)
CN(C)c1ccc(C(=C2C=CC(=[N+](C)C)C=C2)c2ccc(N(C)C)cc2)cc1,AC50,[11],8.85 µM (active)
same,AC50,[10],0.939 µM (active)
same,AC50,[2],0.863 µM (active)
same,AC50,[12],13.3 µM (active)
same,AC50,[13],16.6 µM (active)
same,AC50,[14],21.8 µM (active)
same,AC50,[15],10.8 µM (active)
same,AC50,[5],18.5 µM (active)
same,AC50,[6],4.81 µM (active)
same,AC50,[7],2.5 µM (active)
same,AC50,[8],12.3 µM (active)
same,AC50,[16],10.3 µM (active)
CCN(Cc1cccnc1)C(=O)c1cccc(Cl)c1[C@]1(C)C(=O)N(Cc2ccc(OC)cc2OC)c2ccc(Cl)cc21,AC50,[17],2.53 µM (active)
same,AC50,[11],1.49 µM (active)
same,AC50,[18],6.61 µM (active)
same,outcome,[19],inactive
same,AC50,[4],1.68 µM (active)
same,AC50,[6],11.4 µM (active)
same,AC50,[7],1.48 µM (active)
CCCCCCCCOC(=O)c1cc(O)c(O)c(O)c1,outcome,[9],inactive
same,AC50,[2],8.67 µM (active)
same,AC50,[7],18 µM (active)
c1ccc(C[n+]2cccc3ccccc32)cc1,AC50,[9],25 µM (active)
same,AC50,[10],9.2 µM (active)
same,AC50,[2],16.8 µM (active)
same,outcome,[19],inactive
same,AC50,[6],11.7 µM (active)
